Reference: PubChem BioAssay AID488965 (Broad Institute, 2010)
“And” between values parts separate entries of the source, which are not always exact repeats. Equal values may be shown once. The campaign covered roughly 340,000 compounds. About 210 (0.062%) were called active. Rule as the data show it: active = inhibition above about 30% (passing the limit was not always enough); inconclusive = no clear call, values can overlap the other calls. Shown is part of a subset that was picked to be rich in actives.

What follows are compounds tested on PvdQ acylase [Pseudomonas aeruginosa LESB58] (assay: P. aeruginosa PvdQ acylase inhibitors, primary screen, biochemical, fluorescence, plate reader and imaging, single point (AID 488965;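 also: 0% = vehicle neutral wells and 100% = reference inhibitor wells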)). Settings: purified PvdQ acylase, at 10 µM, stronger effect = higher value.

inhibition, inactive:
COc1ccc(/C(N)=N/OC(=O)CCCc2ccccc2)cc1 12.9%
Cc1ccccc1-n1nc(SCC(=O)O)sc1=S -9.08%
CCC(C(=O)NC1CCCC1)N(C(=O)Cn1nnc(-c2ccc(C)o2)n1)c1ccc(OC)c(OC)c1 (configuration not stated) -6.8%
NC(=O)c1ccc(NC(=O)COC(=O)c2c3c(nc4ccccc24)/C(=C\c2ccc4c(c2)OCO4)CCC3)cc1 12.2%
CC(CNC(=O)Cn1cnc2c(OCc3ccccc3)ncnc21)c1ccccc1 (configuration not stated) -13.2%
CCOC(=O)C1(Cc2ccc(O)cc2)NC(c2ccccc2F)C2C(=O)N(C)C(=O)C21 (configuration not stated) -8.27%
CCn1c(SCC(=O)Nc2ccc(OC)c(OC)c2)nnc1-c1c[nH]c2ccccc12 -5.34%
Cc1ccc2nc(SCC(=O)N3CCN(c4ccccc4)CC3)nc(=O)n2c1 -4.06%
CCCCNC(=O)N1CCCC(N(C)CCc2ccc(OC)c(OC)c2)C1 (configuration not stated) -14.5%
CCCCNC(=O)C1(c2ccc(OC)cc2)CCOCC1 -4.05%
Cc1ccc(C(c2sc3nc(C)nn3c2O)N2CCN(c3ccc(F)cc3)CC2)cc1 (configuration not stated) -4.54%
NS(=O)(=O)c1ccc(NC(=S)N2CCCC2)cc1 9.11%
NS(=O)(=O)c1ccc(CCNC(=O)CN2C(=O)c3ccccc3S2(=O)=O)cc1 0.254%
CCOC(=O)C1CCCN(C(=O)C2CCN(c3nnc(-n4cccc4)s3)CC2)C1 (configuration not stated) -9.35%
Cc1c(C(=O)NCCN2CCOCC2)sc2nc(-c3ccc(F)cc3)cn12 -12.4%
Cn1nccc1C(=O)N1CCCC(C(=O)c2ccc(Oc3ccccc3)cc2)C1 (configuration not stated) -15.6%
O=C(NCC(=O)N(Cc1cccs1)C(C(=O)NC1CCCCC1)c1ccco1)c1cccs1 (configuration not stated) -5.29%
CC(C)=CCC/C(C)=C/C(=O)O -3.82%
Cc1ccc(S(=O)(=O)N[C@@H](Cc2ccccc2)C(=O)N2CCC(C(=O)N[C@H](C(=O)O)C(C)O)CC2)cc1 (some centres not stated) -16.1%
O=C(c1cccs1)C1C(c2ccc(Br)cc2)NC(=S)NC1(O)C(F)(F)F (configuration not stated) -1.76%
Cc1nnc(SC(C)C(=O)Nc2ccc(S(=O)(=O)NC3CCCCC3)cc2)s1 (configuration not stated) 7.56%
O=C(NCCc1ccccc1)C1CC1 11.7%
C#CCOCCOCCOCCNc1nc(N2CCN(C(=O)[C@H](CO)n3cc([C@@H](N)C(C)C)nn3)CC2)nc(N2CCN(C(=O)[C@H](CCC(=O)O)n3cc([C@@H](N)[C@H](C)CC)nn3)CC2)n1 -4.25%
Cc1ccc(N(C(=O)Cc2cccs2)C2C=CS(=O)(=O)C2)cc1Cl (configuration not stated) -5.8%
Cc1nc2ccccc2c(=O)n1-c1ccc(F)c(NC(=O)c2cccs2)c1 4.62%
O=C(Nc1ccc(Cl)cc1)c1cccc(OC(=S)N2CCOCC2)c1 -4.62%
COc1ccc(CNS(=O)(=O)c2ccc(NC(=O)N3CCCCC3)cc2)cc1 1.88%
O=C1CC(C(=O)O)NC(=S)N1 (configuration not stated) -11%
OCCn1c(-c2ccccc2)csc1=Nc1ccccc1 -14.6%
Cc1ccc(C(=O)COC(=O)c2cccc(N3C(=O)c4c(C)nc5ccccc5c4C3=O)c2)cc1C -0.235% and -7.76%
CC1=C(C(=O)Nc2cc(C)ccn2)C(c2cnn(C)c2)C2=C(CC(c3ccccc3)CC2=O)N1 (configuration not stated) -10.4%
CCN1CCN(c2ccc([N+](=O)[O-])cc2C(=O)c2ccc(Cl)cc2)CC1 -6.71%
